# Test results taken from PubChem BioAssay (NCI).
# Compounds without any hit were thinned out: in the full panel of roughly 83,000, 20% have a hit.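 Testing used 96-well plates and a 48-hour single-concentration exposure. Example: -40 means 40% of the starting cells died.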 A number with no mark means an inactive call. Calls of active or inactive are those of the source. How the source made its calls: active means growth percent below 10; inactive means the rest.
# Experiments:
# Experiment in all cases: NCI-60 one-dose screen, 48 h (100 = growth as untreated, 0 = no growth, -100 = all killed)
# Settings in all cases: 10 µM unless noted
# SK-MEL-2 melanoma = system: SK-MEL-2 melanoma
# EKVX NSCLC = system: EKVX NSCLC
# SN12C renal = system: SN12C renal
# UO-31 renal = system: UO-31 renal
# TK-10 renal = system: TK-10 renal
# ACHN renal = system: ACHN renal
# CAKI-1 renal = system: CAKI-1 renal
# A498 renal = system: A498 renal
# CCRF-CEM leukemia = system: CCRF-CEM leukemia
# MOLT-4 leukemia = system: MOLT-4 leukemia
# RPMI-8226 leukemia = system: RPMI-8226 leukemia
# OVCAR-8 ovarian = system: OVCAR-8 ovarian
# OVCAR-5 ovarian = system: OVCAR-5 ovarian
# OVCAR-4 ovarian = system: OVCAR-4 ovarian
# SK-OV-3 ovarian = system: SK-OV-3 ovarian
# IGROV1 ovarian = system: IGROV1 ovarian
# OVCAR-3 ovarian = system: OVCAR-3 ovarian
# HS 578T breast = system: HS 578T breast
# NCI/ADR-RES ovarian = system: NCI/ADR-RES ovarian
# SR leukemia = system: SR leukemia
Compound,growth (SK-MEL-2 melanoma),growth (EKVX NSCLC),growth (SN12C renal),growth (UO-31 renal),growth (TK-10 renal),growth (ACHN renal),growth (CAKI-1 renal),growth (A498 renal),growth (CCRF-CEM leukemia),growth (MOLT-4 leukemia),growth (RPMI-8226 leukemia),growth (OVCAR-8 ovarian),growth (OVCAR-5 ovarian),growth (OVCAR-4 ovarian),growth (SK-OV-3 ovarian),growth (IGROV1 ovarian),growth (OVCAR-3 ovarian),growth (HS 578T breast),growth (NCI/ADR-RES ovarian),growth (SR leukemia)
CCCCCC(=O)OCCC1CCCCC1,106%,108%,97.2%,92.2%,99%,107%,103%,79.3%,83.8%,95.7%,103%,104%,105%,101%,106%,108%,95.3%,89.7%,103%,–
CC(=O)NNC(=S)N/C=C/c1c(C)ccc([N+](=O)[O-])c1[N+](=O)[O-],92.3%,99.3%,96.2%,92%,118%,98.1%,98.8%,105%,99.9%,95.5%,–,102%,–,106%,105%,109%,103%,108%,97.9%,92.9%
O=C(NC(=S)N1CC=CCC1)c1ccccc1,84.4%,111%,88.4%,87%,94.5%,94.3%,105%,93.1%,121%,94.2%,104%,100%,97.4%,116%,107%,122%,115%,92.7%,108%,–
C=CCS(C)(=O)=O,100%,91.3%,98.1%,90.3%,96.6%,102%,92.5%,105%,110%,109%,104%,95.4%,101%,113%,90.3%,112%,108%,89.2%,104%,–
CC(C)Sc1ncnc2nc[nH]c12,108%,94.7%,96.7%,95.9%,116%,99.6%,101%,59.3%,111%,146%,–,107%,101%,115%,–,–,120%,139%,102%,122%
CCOC(=O)c1ccc(NC(=O)Nc2nccs2)cc1,-38.4% (active),55.5%,24.7%,14.8%,31.6%,9.97% (active),22.2%,7.68% (active),-0.276% (active),-2.7% (active),6.43% (active),8.24% (active),25.9%,16.7%,10.8%,-16.2% (active),-48.8% (active),48.4%,-6.67% (active),–
CCCCCCCCCCCCCC/C=C\C(CC(=O)O)C(=O)O (stereo unspecified),110%,140%,100%,95.9%,111%,110%,129%,95.2%,4.62% (active),115%,113%,103%,105%,112%,105%,117%,114%,127%,107%,–
O=[N+]([O-])c1c(O)c(CNCCCO)cc(CNCCCO)c1O,87.9%,96.1%,104%,63.7%,111%,93.9%,100%,130%,119%,73.2%,116%,106%,108%,105%,106%,2.99% (active),152%,97.1%,104%,–
CCNc1ccc2ccccc2c1N=Nc1ccc(N=Nc2ccccc2)cc1,64.6%,98.5%,96%,71.1%,128%,95.2%,107%,137%,95.8%,82.2%,95.9%,104%,93.1%,98.4%,97.4%,0.773% (active),109%,110%,109%,–
CCCCc1ccc2nc(NC(=O)OC)[nH]c2c1,44.4%,60.3%,34.5%,36.1%,57.6%,39.2%,19.5%,-5.63% (active),-15.5% (active),-18.9% (active),-26.4% (active),11.6%,23%,59.4%,15.2%,15.8%,-57.8% (active),8.57% (active),-1.32% (active),–
Cc1ccc(N2C(=O)c3cccc4c(N)c(S(=O)(=O)O)cc(c34)C2=O)cc1,82.3%,113%,105%,77.3%,124%,102%,108%,136%,100%,115%,104%,107%,84.7%,117%,106%,35.6%,121%,106%,103%,–
CCCCCCCCCCCCCCCCOc1ccccc1NC(=O)CC(C)=O,92.1%,89.7%,63.9%,25.8%,114%,98.6%,92.5%,93.5%,57.1%,84.8%,–,113%,102%,–,111%,88.4%,118%,118%,100%,107%
O=C(O)C1CCCN1C(=O)OCc1ccccc1 (stereo unspecified),94.7%,117%,103%,80.9%,106%,109%,94.6%,108%,112%,96.2%,112%,94.8%,105%,122%,102%,104%,120%,100%,105%,–
CC1(C)C2CCC1(C)C1(C2)OCCS1 (stereo unspecified),104%,87.4%,87.6%,90.1%,97.9%,102%,87.2%,113%,110%,99.6%,113%,101%,93.3%,101%,106%,104%,109%,102%,92.4%,–
CN1C(=O)NC(c2ccc(Cl)cc2)(c2ccc(Cl)cc2)C1=O,80.6%,91.5%,103%,61.5%,129%,108%,92.9%,110%,-30.3% (active),89.1%,84.2%,102%,112%,96.4%,115%,91%,104%,90.4%,86.8%,–
O=S(=O)(O)c1cccc2cccnc12,108%,110%,103%,76.8%,118%,111%,96.1%,104%,103%,100%,107%,112%,106%,118%,114%,101%,95.3%,95.2%,106%,–
COc1nc2ccccc2s1,100%,108%,99.3%,73.3%,111%,94.6%,90.5%,101%,102%,103%,91.6%,96.3%,93.1%,118%,89.5%,98.6%,110%,91%,99.2%,–
Nc1c(Br)cc(O)c2c1C(=O)c1ccccc1C2=O,55.4%,96.6%,80.9%,85.1%,91.1%,97.1%,83.8%,76.4%,56.5%,50.1%,84%,55.6%,112%,87.4%,109%,56.3%,96.2%,88.8%,89.6%,–

Compound,growth (SK-MEL-2 melanoma),growth (EKVX NSCLC),growth (SN12C renal),growth (UO-31 renal),growth (TK-10 renal),growth (ACHN renal),growth (CAKI-1 renal),growth (A498 renal),growth (CCRF-CEM leukemia),growth (MOLT-4 leukemia),growth (RPMI-8226 leukemia),growth (OVCAR-8 ovarian),growth (OVCAR-5 ovarian),growth (OVCAR-4 ovarian),growth (SK-OV-3 ovarian),growth (IGROV1 ovarian),growth (OVCAR-3 ovarian),growth (HS 578T breast),growth (NCI/ADR-RES ovarian),growth (SR leukemia)
Nc1ccn(C2OC(CO)C(O)C2F)c(=O)n1 (stereo unspecified),90.1%,96.4%,78.8%,76.8%,92.5%,62.1%,69.8%,88.5%,19.1%,-15.5% (active),73.8%,61.8%,93.2%,84.4%,103%,109%,80.4%,90.8%,73.2%,–
O=c1n(CC2CO2)c(=O)n(CC2CO2)n1CC1CO1 (stereo unspecified),41.1%,97.4%,69.7%,51%,74.2%,22.3%,28.6%,85.2%,37.5%,19.2%,57.5%,75%,130%,85.2%,49.2%,-4.87% (active),72.7%,90.5%,65.5%,–
CCOC(=O)c1cc(C)[nH]c(=O)c1C#N,104%,86.8%,102%,105%,101%,101%,56.9%,108%,81.9%,72.1%,80.4%,108%,105%,107%,95.4%,118%,105%,107%,109%,–
NNc1ncccn1,90.2%,102%,103%,83.5%,92.2%,105%,102%,91.7%,109%,110%,108%,108%,108%,101%,105%,111%,101%,91.5%,104%,–
S=C(NCc1ccccc1)N1CCC(CCCC2CCN(C(=S)NCc3ccccc3)CC2)CC1,114%,83.5%,96.8%,84.4%,108%,93.1%,86.6%,121%,88.8%,88.5%,75.5%,96.4%,121%,76.9%,100%,117%,95%,108%,99.3%,–
Cn1c2ccccc2c2nnc(NCCCCO)nc21,108%,76.3%,94.3%,68.4%,123%,87.2%,66.4%,105%,107%,97.7%,69.6%,100%,86.5%,94.6%,86.5%,57.8%,88.6%,81.6%,94.3%,–
NC(=S)N/N=C/c1ccc(OC(=O)COc2ccccc2)cn1,69.3%,109%,34.7%,24.5%,74.7%,8.03% (active),3.88% (active),70.5%,18.9%,22.3%,55.2%,29.6%,120%,69.1%,90.4%,54.6%,60.2%,116%,26.8%,–
CCCCn1cnc2c(=O)[nH]cnc21,107%,97.9%,105%,94.7%,109%,89.7%,98.4%,108%,96.7%,96.2%,108%,115%,98.7%,113%,104%,115%,113%,115%,113%,–
COc1ccc(NNS(=O)(=O)O)cc1,103%,104%,89.9%,90.4%,103%,97.4%,98.5%,69.5%,99.2%,105%,–,98.4%,93.3%,111%,102%,–,114%,–,92.4%,93.2%
COC1OC(CO)C(OC)C(O)C1O (stereo unspecified),111%,103%,104%,92.5%,110%,104%,105%,92.7%,102%,98.6%,–,105%,–,98.5%,105%,102%,112%,112%,93.5%,93.8%
CCOC(=O)C(=O)CC(=O)c1ccccc1,96.9%,97.4%,100%,85.3%,113%,94.8%,95.4%,–,114%,104%,98.4%,101%,95.1%,104%,111%,93.3%,106%,106%,93.1%,79.7%
CCN1CCCC(N2c3ccccc3Sc3ccccc32)C1 (stereo unspecified),97.4%,116%,101%,79.1%,78.8%,98.5%,101%,100%,–,96.3%,95.5%,102%,106%,–,111%,91.3%,98.5%,99.6%,99.7%,96.3%
Cc1ccc[n+](CCC(N)=O)c1,97.7%,90.2%,92%,85.9%,94.9%,105%,91.6%,–,90.8%,90.9%,102%,103%,93.8%,87.4%,94.7%,98.7%,111%,87.3%,97.4%,59.8%
CC(=O)N=c1ccc2nc3c(cc(N)c4ccccc43)oc-2c1,-42.4% (active),2.37% (active),-72.8% (active),-43.9% (active),47.6%,32.5%,-23.1% (active),80.5%,-11.5% (active),–,-19.9% (active),-22.1% (active),-73.5% (active),-89.8% (active),80.1%,-81.7% (active),-82.8% (active),-27.7% (active),-6.88% (active),–
CN(C)c1ccc2c(N(C)C)cc(N(C)C)nc2c1,143%,75.8%,83.1%,50.3%,104%,76.5%,68.6%,78.9%,–,80.3%,69.8%,–,102%,–,87.5%,103%,93.6%,100%,77%,–
Cc1cc2c(C(C)C)c(O)c(O)c(C=Nc3ccccc3[N+](=O)[O-])c2c(O)c1-c1c(C)cc2c(C(C)C)c(O)c(O)c(C=Nc3ccccc3[N+](=O)[O-])c2c1O,96.6%,60.7%,84.9%,84%,84.2%,83.3%,88%,101%,35%,–,–,76.2%,102%,74.4%,97.5%,80.6%,79.1%,81%,94.8%,–
Cc1ccc(N)c(S(=O)(=O)O)c1,84.3%,110%,100%,92.1%,128%,102%,90.8%,118%,–,83.6%,90.2%,103%,89%,83.7%,103%,206%,106%,113%,94.5%,79%
